These results are taken from PubChem BioAssay AID686979 (National Center for Advancing Translational Sciences (NCATS), 2013).

The structures appear in SMILES notation. Screen size: about 420,000 compounds; about 50,000 (12%) were called active. Inconclusive results (about 26%) are left out. The sample as a whole holds a higher share of actives than the screen did. Values without a mark were called inactive. Calls come from the whole dose curve; as a rule, active = well fitted inhibition curve with a large enough effect; inconclusive = small, poorly fitted or top-dose-only effect; inactive = flat fitted curve, though single readings scatter.
% is set by controls: 0 for no effect and ±100 for the full control effect; potency is the fitted concentration of half-maximal effect.

This experiment can be described thus: qHTS for Inhibitors of human tyrosyl-DNA phosphodiesterase 1 (TDP1): qHTS in cells in presence of CPT. Note: nearly all actives have a fitted effect of over 55% in size. The following applies: chicken DT40 Tdp1-/-;hTDP1 cells + 20 nM CPT, ATP luminescence, 48 h; series mostly up to 46.2 µM; activity change, negative = growth inhibition: at the top concentration. Put shortly: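 Chicken DT40 Tdp1-/- cells stably complemented with human TDP1 were seeded at 400 cells/well in medium containing 20 nM camptothecin, exposed to pin-transferred compounds, and grown at 37 °C for at least 48 hr. Viability was read as ATP luminescence.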
As to `CCC(=O)N1CCc2cc(Br)cc(S(=O)(=O)CCC(=O)N3CCN(c4ccc(F)cc4)CC3)c21`, the Potency was 20.6 µM (active). Take `S=C(Cc1ccc(Cl)cc1)N1CCOCC1`: the “activity change, negative = growth inhibition” value was -4.63%.

Consider `COc1ccc(OC)c(NC(=O)C2CCCN2S(=O)(=O)c2cccc3nsnc23)c1` (stereo unspecified), for which the “activity change, negative = growth inhibition” value is -22.3%.

For `CCOC(=O)c1sc(N)c(C#N)c1COC(=O)C1=COCCO1`, the “activity change, negative = growth inhibition” value was 0.608%. For the molecule `CCc1cccc(NC(=S)N(CCN(C)C)C2CCN(C(C)C)CC2)c1`, the “activity change, negative = growth inhibition” value is -24%. As for `Cc1oc2cc3oc(=O)ccc3cc2c1C`, the “activity change, negative = growth inhibition” value is -2.18%. With `Cc1nc2ccccc2cc1OCc1ccc(F)cc1`, the Potency is 11.6 µM (active). In the case of `O=S(=O)(c1cccc(C(F)(F)F)c1)N1CCN(c2nc(-c3cccs3)nc3ccccc23)CC1`, the “activity change, negative = growth inhibition” value is 4.24%. Take `CCN(C(=O)CSc1ncnc2sccc12)c1c(N)n(Cc2ccccc2)c(=O)[nH]c1=O`: the “activity change, negative = growth inhibition” value is 9.86%.

As for `Cc1c(Cl)cccc1NC(=O)C(=O)NCCc1csc2nc(-c3ccccc3F)nn12`, the Potency is 18.4 µM (active). Turning to `CN(C(=O)CSc1nnc(-c2ccc(C(C)(C)C)cc2)n1C)C1CCS(=O)(=O)C1` (stereo unspecified), the “activity change, negative = growth inhibition” value was -26.7%. For `O=C(OCc1cc(Cl)ccc1OC(F)F)c1cccnc1`, the “activity change, negative = growth inhibition” value was 6.56%. `COc1ccccc1NC1=NC2(CCCC2)N=C(N)N1`: the “activity change, negative = growth inhibition” value is -12.7%. On to `CC(C)C[C@H](NC(=O)C1CCC(CNC(=O)[C@@H]2CCCN2C(=O)OC(C)(C)C)CC1)C(=O)O` (stereo partly specified), for which the “activity change, negative = growth inhibition” value is 29.8%. For the molecule `COc1ccc(CCNC(=O)COC(=O)c2ccc[nH]c2=O)cc1`, the “activity change, negative = growth inhibition” value was 3.7%. Take `Cc1ccc(S(=O)(=O)Nc2nc3ccccc3s2)cc1[N+](=O)[O-]`: the “activity change, negative = growth inhibition” value is 5.53%. Regarding `CCc1nc2ccc(C(=O)Nc3cccc(OC)c3)cn2c1N(CCC(C)C)CCN(C)C`, the “activity change, negative = growth inhibition” value was -98.8%. With `COc1ccc(NC(=O)CSc2nnnn2-c2cccc(OC)c2)cc1`, the “activity change, negative = growth inhibition” value is -2.26%. Turning to `COc1ccc(NC(=O)CN2CCN(S(=O)(=O)c3ccc(F)cc3)CC2)cc1Cl`, the “activity change, negative = growth inhibition” value was -3.64%.

In the case of `O=C1NC(c2ccc(-c3ccccc3[N+](=O)[O-])o2)C(C(=O)c2ccc(Cl)cc2)C(O)(C(F)(F)F)N1` (stereo unspecified), the Potency is 18.4 µM (active). As for `CN(C(=O)CN1CCN(c2cc(-c3ccc(OCc4ccccc4)cc3)ncn2)CC1)c1ccccc1`, the Potency is 18.4 µM (active). Regarding `COc1ccc(CCNC(=O)c2ccc(CSCc3ccc(C)cc3)o2)cc1OC`, the Potency is 14.6 µM (active).

On to `CN(C)CCCNC(=S)N1CCC(c2nc3ccccc3[nH]2)CC1`, for which the “activity change, negative = growth inhibition” value was 0.871%. Same read-out and setting: then `CC1(C(=O)NS(=O)(=O)Cc2cccc(Cl)c2)CCN1C(=O)Cc1ccc(Cl)cc1Cl` (stereo unspecified), with -18.1%; and `Cc1ccc(F)c(S(=O)(=O)NC(=O)C2(C)CCN2C(=O)CCc2cccs2)c1` (stereo unspecified), with -16.3%; and `O=C(c1cccc(Br)c1)N1CCN(C2=NS(=O)(=O)c3ccccc32)CC1`, with 3.46%.

As for `Cc1ccc(N(CC(=O)NCc2ccc(Cl)cc2)S(=O)(=O)N(C)C)cc1`, the “activity change, negative = growth inhibition” value is -2.04%.

For the molecule `Cc1ccc(C2=CSC3=NS(=O)(=O)CCN23)cc1C`, the “activity change, negative = growth inhibition” value was -16%. As to `CCOc1ccc(OCc2ccc(C(=O)N(C)c3ccccc3)o2)cc1`, the “activity change, negative = growth inhibition” value is -3.27%. Consider `Cc1ccc(OCCNC(=O)CCNS(=O)(=O)c2ccc(Br)cc2)cc1`, for which the “activity change, negative = growth inhibition” value is -29.3%. As to `COC(=O)[C@]1(S(=O)(=O)c2ccccc2)C[C@@H]2ON=C(c3ccc(OC)cc3)[C@@H]2C1`, the “activity change, negative = growth inhibition” value was -13.2%. On to `CCOc1ccc(CCN2C(=O)C(=O)N([C@@H](CC(C)C)CN3CCC[C@H]3CN3C(=O)C(=O)NC[C@@H]3Cc3ccccc3)C[C@@H]2CC(C)C)cc1`, for which the “activity change, negative = growth inhibition” value is -23.9%. Take `Cc1ccc(C(=O)NNC(=O)CSc2nnc3ccccn23)cc1`: the “activity change, negative = growth inhibition” value is 1.45%.

As for `O=C(O)CC1S/C(=N\N=C/c2ccccc2O)N(c2ccc(O)cc2)C1=O` (stereo unspecified), the “activity change, negative = growth inhibition” value was 0.955%. On to `CN(C)c1ccc2c(=O)[nH][nH]c(=O)c2c1`, for which the “activity change, negative = growth inhibition” value is 8.58%. As for `CCOc1ccc(N(C)Cc2cc(=O)oc3ccc(OC)cc23)cc1`, the “activity change, negative = growth inhibition” value is -25.6%. As to `COc1ccc(OC)c(NC(=O)C2CCCN2S(=O)(=O)c2ccc3c(c2)CC(C)N3C(C)=O)c1` (stereo unspecified), the Potency was 20.6 µM (active). For the molecule `Cc1ccc2c(c1)N(C(=O)CCC(=O)NCc1cccnc1)CCO2`, the “activity change, negative = growth inhibition” value was -6.02%.

In the case of `COc1cccc(Cn2c(SCc3ccc(C(=O)N4CCC(C)CC4)cc3)nc3ccncc32)c1`, the Potency was 11.6 µM (active). With `NC(=O)C(Cc1ccccc1)NC(=O)C12CC3CC(CC(C3)C1)C2` (stereo unspecified), the “activity change, negative = growth inhibition” value is -17.9%. The same measure, in the same setting: then `CSc1ncc(C(=O)Nc2ccc(C)cc2C)c(C)n1`, with -13.4%; and `NC(=O)C[n+]1cccc(C(N)=O)c1`, with -1.13%. As for `C=CCOc1ccccc1CNn1c(C)n[nH]c1=S`, the “activity change, negative = growth inhibition” value was -15.9%. For `N#Cc1c(NCCO)ccc([N+](=O)[O-])c1NCCO`, the “activity change, negative = growth inhibition” value is 7.25%.

Regarding `Cc1cccc(NC(=O)Nc2ccc(OCc3ccccc3)cc2)n1`, the “activity change, negative = growth inhibition” value was -26.1%. Regarding `CC(=O)Oc1ccc(C(C)=O)c2c1OCCO2`, the “activity change, negative = growth inhibition” value was -4.02%. Regarding `COc1ccc(-c2nc3ccccc3c(=O)n2CCc2ccc(O)cc2)cc1`, the Potency is 14.6 µM (active). With `CCCC(=O)Nc1nc2ccc(NC(=O)c3c(F)c(F)c(OC)c(F)c3F)cc2s1`, the Potency was 0.92 µM (active). For the molecule `O=S1(=O)CC(N2CCN(CCO)CC2)CN1C1CCCC1` (stereo unspecified), the “activity change, negative = growth inhibition” value is -2.16%. For `Cc1ccc(-c2nc3ccc(Br)cn3c2Cc2ccccc2C(F)(F)F)cc1`, the Potency is 16.4 µM (active).

`O=C(OCc1cc(=O)n2nc(C3CC3)sc2n1)c1ccccc1Cl`: the “activity change, negative = growth inhibition” value is -26.1%.
